Screens from PubChem BioAssay.
SMARCA2 act – SMARCA2 (BRM) function activators, primary screen, cell-based, luminescence, high throughput; AID 652017, 2013; actives 1% (n = 370,000); activation, % at 9.1 µM; MG213 cells, MMTV-luciferase reporter, dexamethasone, overnight; in the data active = activation above about 7.8%
DAX1 inh-1 – DAX1 (NR0B1) inhibitors on StAR promoter, primary screen, cell-based, luminescence, SF-1 (NR5A1), full-length DAX-1; HEK293T StAR-luciferase reporter, SF-1/DAX-1 repression relief; inhibition, % at 6.8 µM; actives 1.1% (n = 370,000); AID 652010, 2013;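 active = inhibition above the mean over all tested compounds plus 3 SD, cut at about 3.6% in these data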;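 also: higher inhibition means more luminescence from relief of DAX-1 repression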
DAX1 inh-2 – DAX1 (NR0B1) inhibitors, primary screen, cell-based, HEK293, Gal4-DAX1, luciferase luminescence; inhibition, % at 6.75 µM; actives 0.99% (n = 340,000); HEK293 Gal4-DAX1 luciferase reporter; Nuclear receptor subfamily 0 group B member 1 (Homo sapiens), P51843; AID 504766, 2011;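 active = inhibition above the mean over all tested compounds plus 3 SD, cut at about 4.2% in these data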;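 also: inhibition shows as a rise in luminescence from relieved DAX1 repression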
Target sequence (P51843 207-470 limits assumed): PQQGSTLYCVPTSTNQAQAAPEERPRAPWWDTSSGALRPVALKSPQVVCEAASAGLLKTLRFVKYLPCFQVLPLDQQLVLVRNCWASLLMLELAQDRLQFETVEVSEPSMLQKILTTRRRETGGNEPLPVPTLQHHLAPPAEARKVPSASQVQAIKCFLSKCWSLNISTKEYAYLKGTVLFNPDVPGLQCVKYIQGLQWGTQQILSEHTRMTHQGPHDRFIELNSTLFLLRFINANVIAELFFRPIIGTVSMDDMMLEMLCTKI
hcDAF-12 act – H. contortus DAF-12 nuclear receptor activators, primary screen, cell-based, luminescence, HEK293, lit1-tk-luc reporter | HEK293 hcDAF-12 lit1-tk-luc reporter; 0% DMSO, 100% Δ7-dafachronic acid | actives 1.4% (n = 370,000) | activation, % at 6.8 µM;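 active = activation above the mean of all tested compounds plus 3 SD, cut at about 5.5% in these data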
hgDAF12 agonist – H. glycines DAF-12 receptor agonists, primary screen, cell-based, luminescence, HEK293, GAL4 fusion, UAS-luciferase; Nuclear hormone receptor DAF-12 (Heterodera glycines), GAL4 fusion; HEK293 GAL4-hgDAF12 UAS-luciferase reporter, agonist luminescence; normalized to butyrate control; activation, % at 6.8 µM; actives 1.8% (n = 370,000); AID 687014, 2013;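 active = activation above a cutoff set at the mean of all screened compounds plus 3 SD, cut at about 10% in these data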
ssDAF-12 act – S. stercoralis DAF-12 nuclear receptor activators, primary screen, cell-based, luminescence, HEK293, GRIP1 co-expression, lit1-tk-luc; HEK293 ssDAF-12/GRIP1 lit1-tk-luc reporter; % of 3 µM dafachronic acid response; AID 652126, 2013; activation, % at 6.8 µM; actives 1% (n = 370,000); Nuclear hormone receptor DAF-12 (Strongyloides stercoralis);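 active = activation above the mean over all tested compounds plus 3 SD, cut at about 0.9% in these data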
LXRb hcDAF ctr – LXR agonists, Gal4 luciferase reporter, confirmation, counter-screen for hcDAF-12 agonist project, cell-based, luminescence, HEK293, H. contortus campaign; HEK293 Gal4-LXR tk-luc reporter, 24 h; normalized: DMSO 0%, positive control 100%; activation, % at 6.8 µM; shares compounds with hcDAF-12 act; AID 743027, 2013; 3,400 tested, under 10 active;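 active = mean percent activation of the reporter above a cutoff set as the average over tested compounds plus their standard deviation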
hcDAF12 ag – H. contortus DAF-12 receptor agonists, confirmation, cell-based, luminescence, HEK293, lit1-tk-luc, triplicate | shares compounds with hcDAF-12 act | HEK293 hcDAF-12 lit1-tk-luc reporter; % of Δ7-dafachronic acid response | activation, % at 6.8 µM | actives 61% (n = 3,400);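 active = mean activation across triplicate tests above the threshold derived from the earlier primary screen, cut at about 5.5% in these data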
A number is an active result; . = inactive; / = no result given. Shown are actives, neighbours in structure and some others; about 4.8% of the full set was active somewhere.

SMILES	SMARCA2 act	DAX1 inh-1	DAX1 inh-2	hcDAF-12 act	hgDAF12 agonist	ssDAF-12 act	LXRb hcDAF ctr	hcDAF12 ag
CC(=O)c1ccc(NC(=O)c2sc3nc(C)c(C)c(C)c3c2N)cc1	.	.	6.7	8.2	.	1.2	.	5.8
CCC(=O)Nc1ccc(C(=O)N/N=C/c2ccccc2[N+](=O)[O-])cc1	.	.	.	.	.	.	/	/
C/C(=N\OCc1cccc(C(=O)O)c1)c1ccc(Cl)cc1	.	.	/	8.8	13.1	.	.	.
CCOc1cccc(NC(=O)/C(C#N)=C\c2cn(CC(=O)O)c3ccccc23)c1	.	.	.	6.7	.	.	.	.
CC(C)NC(=O)c1ccc2c3n(nc2c1)-c1ccccc1CO3	.	.	.	6.9	.	.	.	8.1
O=C(Cn1cc(C(=O)c2ccco2)c2ccccc21)NC1CCCCC1	.	.	.	.	.	.	/	/
CC(=O)Nc1ccc(-c2csc(Nc3cc(C)ccn3)n2)cc1	.	.	.	.	.	.	/	/
COc1ccc2c(ccc[n+]2[O-])c1	.	.	.	.	.	.	/	/
CCOc1cc(/C=N/NC(=O)c2ccccn2)ccc1OC(=O)c1cccs1	.	.	.	.	.	.	/	/
Cc1ccc(C(=O)Nc2cccc(O)c2)cc1S(=O)(=O)N1CCCCCC1	.	.	.	.	.	.	/	/
CCCC(NC(=O)c1ccc(Br)o1)c1nc2ccccc2[nH]1 (stereo not given)	.	.	.	.	.	.	/	/
CCSc1ncc(/C=N/Nc2ccc(Cl)cc2)n1C	.	.	.	11.6	.	1.6	.	10.0
CCc1cc2c(N[C@@H](Cc3c[nH]c4ccccc34)C(=O)O)ncnc2s1	.	.	.	8.0	.	.	.	.
CCCCc1cc(=O)oc2cc(OC(C)C(=O)NCC3CCC(C(=O)O)CC3)c(Cl)cc12 (stereo not given)	.	.	.	.	.	.	/	/
O=C(COC(=O)c1ccccc1Br)NCCN1C(=O)CSC1=O	.	.	.	.	.	.	/	/
Cc1nc2ccccc2c2c1C(=O)N(c1cccc(C(=O)O)c1)C2=O	.	.	.	.	.	.	/	/
Cc1ccc(C)c(N=Nc2nc3ccccc3n2C)c1	.	.	.	12.3	.	1.2	.	13.3
NS(=O)(=O)c1ccc(NC(=O)c2ccc(Cl)c(S(=O)(=O)NCc3ccco3)c2)cc1	.	.	.	.	.	.	/	/
COc1ccc(C(=O)NC(=S)NNC(=O)c2ccncc2)cc1Br	.	.	.	.	.	.	/	/
O=C(NCCc1cccs1)c1ccc(Cl)cc1	.	.	.	7.6	11	.	.	.
Cn1c(=N)n(CC(=O)c2ccccc2)c2ccccc21	.	.	/	18	11	2.5	.	25
Nc1cccn2c(-c3ccc(Cl)c(Cl)c3)cnc12	.	4.0	.	9.5	.	1.1	.	13
